Experimental data taken from PubChem BioAssay (EPA / NIEHS).
“And” between values parts separate entries of the source, which are not always exact repeats. Equal entries are not always repeated. The source made the active and inactive calls. The calls were made as follows: active = hit-call score of the fitted dose curve at least 0.9, where 1 is the maximum; inactive = score below 0.9.

read-out: Plasminogen activator inhibitor-1 (PAI1), SERPINE1 (gene 5054); experiment: BSK_hDFCGF_PAI1: BioMAP Diversity Plus: hDFCGF Assay for Plasminogen activator inhibitor-1 (PAI1) Biomarker Activity (AID 2283066); conditions: primary human foreskin fibroblasts; actives raise or lower the signal
Experimental: BSK_hDFCGF is a cell-based, multiplexed-readout assay that uses foreskin fibroblast, a human skin primary cell, with measurements taken at 24 hours after chemical dosing in a 96-well plate.BSK_hDFCGF_PAI1 is an assay component measured in the BSK_hDFCGF assay. It measures PAI-1 antibody related to regulation of gene expression using ELISA technology.Data from the assay component BSK_hDFCGF_PAI1 was analyzed into 1 assay endpoint. This assay endpoint, BSK_hDFCGF_PAI1, was analyzed with bidirectional fitting relative to DMSO as the negative control and baseline of activity. Using a type of binding reporter, gain or loss-of-signal activity can be used to understand changes in the signaling as they relate to the gene SERPINE1. Furthermore, this assay endpoint can be referred to as a primary readout, because this assay has produced multiple assay endpoints where this one serves a signaling function. To generalize the intended target to other relatable targets, this assay endpoint is annotated to the cytokine intended target family, where the subfamily is plasmogen activator inhibitor.
The levels of cell surface (or secreted, indicated by the prefix "s") biomarker endpoints were measured by ELISA. Overt cytotoxicity to cells in confluent adherent cultures (all systems other than the BT system) was assessed by measuring total protein levels using sulforhodamine B (SRB) staining in parallel cultures at the time of biomarker measurements, indicated as SRB endpoints. For proliferation assays for adherent cell types, individual cell types are cultured at sub-confluence and relative cell numbers quantified by SRB staining at time points optimized for each system (48 h: 3C and CASM3C systems; 72 h: BT and HDF3CGF systems; 96 h: SAg system). SRB was performed by staining cells with 0.1% SRB after fixation with 10% TCA and reading wells at 560 nm.Viability and proliferation of PBMC (T cells) was quantified by Alamar Blue reduction for the SAg and BT systems. For PBMC viability (referred to as PBMC Cytotoxicity within the assay endpoint names), cells were plated (75,000/well in a 96-well plate) and then chemical samples added for 1 h before addition of activators, SEB and TSST-1 (20 ng/mL final concentration each). Cells were incubated for 90 h. Then, Alamar Blue (20 uL/well) (Invitrogen, Cat DAL1100) was added for 6 h, and the plates were read with a fluorescence microplate reader at 546/580 nm (excitation/emission). For PBMC proliferation, cells were plated and activated as above but incubated for only 16 h prior to addition of Alamar Blue. Plates were read after 6 h.

SMILES | AC50 | outcome
CCCCc1oc2ccccc2c1C(=O)c1cc(I)c(OCCN(CC)CC)c(I)c1 | 4.81 µM (active) | –
CCC(C)c1ccccc1O (stereo not given) | – | inactive
CCCCCc1ccc(O)cc1 | 28.5 µM (active) | –
CCOC(=O)CN[C@@H](C(=O)N1CC[C@H]1C(=O)NCc1ccc(/C(N)=N/O)cc1)C1CCCCC1 | – | inactive
CN(Cc1cnc2nc(N)nc(N)c2n1)c1ccc(C(=O)N[C@@H](CCC(=O)O)C(=O)O)cc1 | – | inactive
CC(C)(C)c1ccc(O)c(O)c1 | – | inactive
C=CC(C)(CCC=C(C)C)OC(C)=O (stereo not given) | 29.8 µM (active) | –
Cc1[nH]nc2c1N=C(c1ccccc1Cl)c1cc([N+](=O)[O-])ccc1N2 | 5.16 µM (active) | –
O=C(O)CCC(F)(F)C(F)(F)C(F)(F)C(F)(F)C(F)(F)F | – | inactive
O=S(=O)(O)C(F)(F)C(F)(F)C(F)(F)C(F)(F)C(F)(F)C(F)(F)C(F)(F)C(F)(F)C(F)(F)C(F)(F)F | – | inactive
CCCCC(CC)C(=O)OCCOCCOCCOCCOC(=O)C(CC)CCCC (stereo not given) | – | inactive
CC(=O)Nc1ccc(O)cc1 | – | inactive
O=P(O)(O)CCC(F)(F)C(F)(F)C(F)(F)C(F)(F)C(F)(F)C(F)(F)F | – | inactive
CCCCC=O | – | inactive
CCCCCCCCCCCC | 11.2 µM (active) and 10.6 µM (active) | –
O=C(CCCN1CCC(O)(c2ccc(Cl)cc2)CC1)c1ccc(F)cc1 | – | inactive
CCCCCCCCCCCCCCCCCC[N+](C)(C)Cc1ccccc1 | 0.636 µM (active) | –
C[C@]12CC[C@@H]3c4ccc(O)cc4CC[C@H]3[C@@H]1C[C@@H](O)[C@@H]2O | – | inactive
O=C(NO)c1ccccc1 | – | inactive
COc1cc(OC)nc(NC(=O)NS(=O)(=O)Nc2ccccc2C(=O)N(C)C)n1 | – | inactive

SMILES | AC50 | outcome
O=P(O)(O)CCC(F)(F)C(F)(F)C(F)(F)C(F)(F)C(F)(F)C(F)(F)C(F)(F)C(F)(F)F | 29.5 µM (active) and 18.4 µM (active) | –
CCCCCCCCCCCCOS(=O)(=O)O | 33.6 µM (active) | –
OCC(CO)(CBr)CBr | – | inactive
O=C(O)C(F)(F)OC(F)(F)C(F)(F)OC(F)(F)C(F)(F)OC(F)(F)C(F)(F)C(F)(F)C(F)(F)F | 11.4 µM (active) | –
NC(=NCCCCCCN=C(N)/N=C(\N)Nc1ccc(Cl)cc1)/N=C(\N)Nc1ccc(Cl)cc1 | 3.67 µM (active) | –
CN(C)CCOC(c1ccccc1)c1ccccc1 | – | inactive
COC1=CC(=O)C[C@@H](C)[C@]12Oc1c(Cl)c(OC)cc(OC)c1C2=O | 0.497 µM (active) | –
O=C1NS(=O)(=O)c2ccccc21 | – | inactive
Oc1c(Cl)cc(Cl)cc1Sc1cc(Cl)cc(Cl)c1O | 1.23 µM (active) and 1.32 µM (active) | –
O=C1OC2(c3ccccc31)c1cc(I)c(O)c(I)c1Oc1c2cc(I)c(O)c1I | 5.52 µM (active) | –
C=CC(=C)CC/C=C(\C)CCC=C(C)C | – | inactive
CC1=NN(c2ccccc2)C(=O)C1 | – | inactive
Oc1ccc(Cc2ccccc2O)cc1 | – | inactive
Oc1cc2ccccc2cc1O | – | inactive
OCCN1CN(CCO)CN(CCO)C1 | – | inactive
COc1cccc(O)c1 | – | inactive
OCC(F)(F)C(F)(F)C(F)(F)C(F)(F)C(F)(F)C(F)(F)C(F)(F)C(F)(F)C(F)(F)C(F)(F)C(F)(F)F | – | inactive
Cc1ccc(N=Nc2c(O)ccc3ccccc23)c(C)c1 | – | inactive
O=C(NCc1ncc(C(F)(F)F)cc1Cl)c1c(Cl)cccc1Cl | – | inactive
CN(CCO)S(=O)(=O)C(F)(F)C(F)(F)C(F)(F)C(F)(F)C(F)(F)C(F)(F)C(F)(F)C(F)(F)F | – | inactive
